Laboratory results taken from article PMC9911399, “Two distinct binding modes provide the RNA-binding protein RbFox with extraordinary sequence specificity”.
Positions count from the first letter of the chain named. Whole data set: some 16,000 sequences, median “ka relative to ugcaugu” near 0.0091, cut for the highest 2% near 0.032. This is one part of a sample in which the highest values are shown more often than they occur.

T1: RBFOX1 RRM (Homo sapiens, UniProt Q9NWB1 109-208)
T1 sequence: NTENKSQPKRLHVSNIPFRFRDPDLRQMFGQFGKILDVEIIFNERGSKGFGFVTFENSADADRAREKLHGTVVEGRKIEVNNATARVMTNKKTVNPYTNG

B1: CAACUCA (DNA:RNA)
RNA: GGGAGACCGGAAUUCAGAUUGUCCCAACUCAUUAAAUCCCGUCGUAGCCACCA
DNA 1: CAATCTGAATTCCGGTCTCCC
DNA 2: TGGTGGCTACGACGGGATT
B2: GAUCAAG (DNA:RNA)
RNA: B1 RNA with C25G, A27U, U29A, C30A, A31G
DNA 1: CAATCTGAATTCCGGTCTCCC
DNA 2: TGGTGGCTACGACGGGATT
B3: CAUAUGA (DNA:RNA)
RNA: B1 RNA with A27U, C28A, C30G
DNA 1: CAATCTGAATTCCGGTCTCCC
DNA 2: TGGTGGCTACGACGGGATT
B4: ACAUCGA (DNA:RNA)
RNA: B1 RNA with C25A, A26C, C28U, U29C, C30G
DNA 1: CAATCTGAATTCCGGTCTCCC
DNA 2: TGGTGGCTACGACGGGATT
B5: AUUACAG (DNA:RNA)
RNA: GGGAGACCGGAAUUCAGAUUGUCCAUUACAGUUAAAUCCCGUCGUAGCCACCA
DNA 1: CAATCTGAATTCCGGTCTCCC
DNA 2: TGGTGGCTACGACGGGATT
B6: GUCGCUU (DNA:RNA)
RNA: B5 RNA with A25G, U27C, A28G, A30U, G31U
DNA 1: CAATCTGAATTCCGGTCTCCC
DNA 2: TGGTGGCTACGACGGGATT
B7: GCCUGCC (DNA:RNA)
RNA: B1 RNA with C25G, A26C, A27C, C28U, U29G, A31C
DNA 1: CAATCTGAATTCCGGTCTCCC
DNA 2: TGGTGGCTACGACGGGATT
B8: GCCUGCA (DNA:RNA)
RNA: B1 RNA with C25G, A26C, A27C, C28U, U29G
DNA 1: CAATCTGAATTCCGGTCTCCC
DNA 2: TGGTGGCTACGACGGGATT
B9: CGCUGCA (DNA:RNA)
RNA: B1 RNA with A26G, A27C, C28U, U29G
DNA 1: CAATCTGAATTCCGGTCTCCC
DNA 2: TGGTGGCTACGACGGGATT
B10: GCCUGCG (DNA:RNA)
RNA: B5 RNA with A25G, U26C, U27C, A28U, C29G, A30C
DNA 1: CAATCTGAATTCCGGTCTCCC
DNA 2: TGGTGGCTACGACGGGATT
B11: ACCUGCA (DNA:RNA)
RNA: B1 RNA with C25A, A26C, A27C, C28U, U29G
DNA 1: CAATCTGAATTCCGGTCTCCC
DNA 2: TGGTGGCTACGACGGGATT
B12: GUCCGCC (DNA:RNA)
RNA: B1 RNA with C25G, A26U, A27C, U29G, A31C
DNA 1: CAATCTGAATTCCGGTCTCCC
DNA 2: TGGTGGCTACGACGGGATT

biological target: T1, RBFOX1 RRM; assay: EMSA; HiTS-Eq, 1 nM pool, 10 min; buffer printed only for the single-RNA assays: 10 mM Tris pH 7.5, 150 mM NaCl, 3.4 mM EDTA, 0.001% NP-40, 30 C; conditions: tags: His6 N-terminal (pET28a); label: 5' 32P
In short: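 These values rest on relative association constants, computed from read-count changes of each RNA species versus the control reaction and normalised to the cognate motif. Reads came from free RNA recovered by 8% native PAGE after purified RbFox RRM (wild type or mutant) at increasing concentrations was equilibrated for 10 min in 50 µL with 1 nM of a 5′-radiolabelled pool with 7 randomized nucleotides and DNA-annealed flanks.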

Row | Binder | binding signal
1 | B1 | 0.0014 KA relative to UGCAUGU
2 | B2 | 0.0079 KA relative to UGCAUGU
3 | B3 | 0.00465 KA relative to UGCAUGU
4 | B4 | 0.00224 KA relative to UGCAUGU
5 | B5 | 0.0056 KA relative to UGCAUGU
6 | B6 | 0.0147 KA relative to UGCAUGU
7 | B7 | 0.0261 KA relative to UGCAUGU
8 | B8 | 0.0378 KA relative to UGCAUGU
9 | B9 | 0.0198 KA relative to UGCAUGU
10 | B10 | 0.0321 KA relative to UGCAUGU
11 | B11 | 0.0144 KA relative to UGCAUGU
12 | B12 | 0.0105 KA relative to UGCAUGU
